The campaign covered roughly 360,000 compounds. About 3,800 (1.1%) were called active. What follows is part of a selection rich in actives, with near analogues and random picks from the rest. Values without a mark were called inactive.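 How the source made its calls: active means compounds causing at least 50% loss of cell viability in the single-dose screen, relative to plate controls; inactive means the rest.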
experiment: viability loss with TRAIL in NB7+C8 cells, primary screen, TRAIL sensitizer project, cell-based, ATPlite luminescence (AID 624354); details: at 10 µM, stronger effect = higher value

SMILES	inhibition (viability loss, TRAIL sensitization)
CC(=O)NNc1cc(=O)c2c(=O)n(C)c(=O)n(C)c2[nH]1	7.17%
CCN(CC)c1ccc(/C=N/Nc2nc(C)cc(C)n2)c(O)c1	51.5% (active)
CC1(C(=O)O)CCC(C(=O)Nc2ccc(Cl)c(Cl)c2)C1(C)C (configuration not stated)	-2.64%
CCCc1cc(C(=O)Nc2ccc(Cl)cn2)cs1	48.6%
CCOC(=O)C1=C(C)NC(C)=C(C(=O)OCC)C1C1=COCCO1	-19.1%
CN1CCC(OC(=O)COc2ccc(Cl)cc2Cl)CC1	-7.75%
C[C@@H]1CN([C@@H](C)CO)C(=O)c2cc(NS(C)(=O)=O)ccc2O[C@@H](C)CCCCO[C@H]1CN(C)C(=O)Nc1ccc2c(c1)OCO2	-14.6%
Cc1cc(N=Nc2ccc3ccccc3c2)ccc1O	55.4% (active)
C[C@H]1[C@H]2c3nc4ccccc4n3C[C@H]1ON2C1CCCCC1	-6.24%
CC(C)CNC(=O)COC(=O)c1ccccc1OCC(=O)Nc1ccc(Br)cc1	5.47%
Cc1ccccc1CN1C(=O)CSCC1(C)C(=O)Nc1c(C)cccc1C (configuration not stated)	-13%
Cc1ccc(SC(=O)COc2ccc(C)c(C)c2)cc1	3.37%
COc1ccc(CCN2CNc3c(c(=O)n(C)c(=O)n3C)C2)cc1OC	7.29%
COc1cccc(/C=C/c2ccc3ccccc3n2)c1OC(C)=O	65.1% (active)
C/C(=N\NC(=O)c1ccc(C)cc1)C1C(=O)c2ccccc2C1=O	8.6%
COc1cc(/C=N/Nc2nn3cnnc3c3ccccc23)cc(OC)c1OC	69.3% (active)
CCOc1ccc(S(=O)(=O)N2CCC(c3ccccc3)CC2)cc1C(=O)O	-3.46%
COC(=O)c1ccccc1N=Nc1c(C)[nH][nH]c1=O	-4%
CC1(C(=O)NS(=O)(=O)Cc2cccc(Cl)c2)CCN1C(=O)Cc1ccc(Cl)cc1Cl (configuration not stated)	-0.832%
Cc1nn(-c2ccccc2)c(Cl)c1/C=N/NC(=O)c1nn(C)cc1[N+](=O)[O-]	54.6% (active)
CCOc1ccc(-c2cc(C(=O)N/N=C/c3ccc(O)cc3)c3ccccc3n2)cc1	72.3% (active)
COc1cccc(C(=O)Nc2ccc(N3CCCC3)cc2)c1	46.7% (active)
CC1CN(C(=O)CCC(=O)NCCCN2CCC(Cc3ccccc3)CC2)c2cc(Cl)ccc2O1 (configuration not stated)	40.8%
COC(=O)c1c(NC(=O)COc2ccc(Cl)cc2Cl)sc2c1CC(C)(C)NC2(C)C	92.1% (active)

SMILES	inhibition (viability loss, TRAIL sensitization)
CCOc1ccc2cc(C#N)c(SCC(=O)OC)nc2c1	51.7% (active)
CC(C)NC(=O)N1CCN(c2ccncc2S(=O)(=O)N2CCCCC2)CC1	-3.19%
CCc1ccc(-c2cc3c(=O)n(CC(=O)NCCCN4CCN(Cc5ccccc5)CC4)nc(C)n3n2)cc1	57.1% (active)
COCCN(C(=O)CSCc1ccc(C)cc1)c1c(N)n(CC(C)C)c(=O)[nH]c1=O	-0.426%
CC(C)(C)CC(=O)Nc1nc(C(N)Cc2ccc(C(F)(F)F)cc2)cs1 (configuration not stated)	-0.292%
Cc1ccc2nc(-c3ccc(Br)cc3)cn2c1	67.2% (active)
CNc1nc(SC)nc(N(C#N)CC(=O)OC)n1	-0.928%
COc1cc(NC(=O)c2ccc(-c3csc(C)n3)cc2)c(OC)cc1Cl	25.1%
O=C(Nc1ccc(Cl)cc1)c1cccc(OC(=S)N2CCOCC2)c1	12.3%
c1ccc(-n2ncc(-c3nn[nH]n3)n2)cc1	8.97%
O=S(=O)(Cc1ccccc1)c1nc2ccccc2n1Cc1ccccn1	-8.41%
O=C(Oc1ccc(-c2nc(-c3ccccn3)no2)cc1)c1ccccc1	72% (active)
CC1CCN(C(=O)c2cccc(S(=O)(=O)N3CCCc4ccccc43)c2)CC1	9.56%
NN=C(NN=Cc1ccccc1)c1ccccc1	12.4%
COc1ccc(/C=C/CN2CCN(Cc3ccc(C)cc3)C(CCO)C2)cc1 (configuration not stated)	-0.778%
CC(/C=C/C1(O)C(C)CC(=O)CC1(C)C)OC1OC(CO)C(O)C(O)C1O (configuration not stated)	14.6%
CNCC(O)c1ccc(O)c(O)c1 (configuration not stated)	-0.467%
O=C(CNS(=O)(=O)c1ccc(Br)s1)NCc1ccc2c(c1)OCO2	0.95%
Cc1c(C2=CCN(S(=O)(=O)c3ccc(Cl)cc3)CC2)c2ccccc2n1C	9.41%
Cc1cc(C)cc(NC(=O)CSc2ccccc2)c1	-3.71%
Cc1ccccc1OCC(=O)Nc1nc(C)c(C(=O)N(C)C)s1	3.67%
Cc1cc(O)ccc1NC1=CC(=O)CC(C)(C)C1	1.23%
Cc1ccc(OCCCC(=O)Nc2ccc3c(c2)OCCO3)cc1	-4.22%
